Most compounds without a hit are left out; they make up all but 6.8% or so of the library.
TSG101-PTAP inh – blocks PTAP/TSG101 interaction to inhibit HIV-1 budding; Q99816; Fluorescence polarization, FITC-PTAP peptide / Tsg101 binding; Potency, µM (doses to about 115 µM), most hits filed as inhibitors; 340,000 tested, under 10 active; AID 493005; active means well fitted inhibition curve with a large enough effect in the main read-out, with a control signal flat, not every such curve was filed as active; inconclusive means small, poorly fitted or top-dose-only effect, or effect the other way, or a change in a side signal; inactive means no such curve, though single readings can be large or run the other way
Target sequence (Q99816 whole entry, looked up): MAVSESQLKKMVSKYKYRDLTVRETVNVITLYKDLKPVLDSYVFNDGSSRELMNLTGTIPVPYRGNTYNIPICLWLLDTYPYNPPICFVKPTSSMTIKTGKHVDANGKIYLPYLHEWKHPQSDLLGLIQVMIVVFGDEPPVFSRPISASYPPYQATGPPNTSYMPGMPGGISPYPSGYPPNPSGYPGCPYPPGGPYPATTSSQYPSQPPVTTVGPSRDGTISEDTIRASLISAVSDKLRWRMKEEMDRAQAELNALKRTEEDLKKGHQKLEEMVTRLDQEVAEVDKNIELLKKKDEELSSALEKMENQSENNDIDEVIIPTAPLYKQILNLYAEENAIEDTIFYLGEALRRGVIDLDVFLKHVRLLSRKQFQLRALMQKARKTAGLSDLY
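Steps: Tsg101 binding domain dispensed (10 uM final), compounds pinned in DMSO, FITC-labeled PTAP-motif peptide added (50 nM final); after 20 min binding at room temperature, polarization measured.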
KB-V1 cytotox – kills drug-selected multidrug resistant KB-V1 cells; KB-V1 MDR cells viability, CellTiter-Glo, 72 h; actives 3.4% (n = 400,000); AID 1347076; Potency, µM (titrated, usually from 46.1 µM), most hits filed as cytotoxic; further: nearly all actives have a fitted effect of over 60% in size
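KB-V1, DMEM (no phenol red) + 10% FBS; cpd pin-transferred, titration series; 72 h, 37 degrees C; CellTiter-Glo, luminescence. Data normalized, curve-fit.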
PINK1 expr mod – PINK1 expression modulation. PINK1 immunofluorescence, high-content cytometry, 24 h. Potency, µM (doses to about 76.6 µM), usual class: activators. actives 0.2% (n = 410,000); active means well fitted activation curve with a large enough effect; inconclusive means small, poorly fitted or top-dose-only effect; cell line not stated here; further: nearly all actives have a fitted effect of over 65% in size
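Measures PINK1 amount and localization on or inside mitochondria by immunofluorescence. Stable cells get compounds at 5 concentrations for 24 hours before fixation and staining; CCCP controls included.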
SW480 rereplic – inducers of DNA re-replication in SW480 colon cancer cells | AID 624297 | actives 1.8% (n = 340,000) | SW480 DNA re-replication, Hoechst DNA content imaging, 48 h | Potency, µM (doses to about 46.1 µM), hits mostly activators; further: nearly all actives have a fitted effect of over 55% in size
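Quantitative HTS format with DMSO vehicle controls; 48 hr drug incubation at 37 C, then 40 min Hoechst staining and scanning imager measurement at 405 nm excitation.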
KB-3-1 tox – kills parental KB-3-1 adenocarcinoma cells; KB-3-1 viability, CellTiter-Glo ATP luminescence, 72 h; Potency, µM (doses to about 46.1 µM), actives largely listed as cytotoxic; actives 1.4% (n = 400,000); further: nearly all actives have a fitted effect of over 60% in size
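Multi-concentration cytotoxicity screen in KB-3-1 cells grown in DMEM lacking phenol red with 10% FBS. After 72 h at 37 °C with compound, ATP-dependent luminescence was recorded.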
MCF10A rereplic – induces DNA re-replication in MCF 10a normal breast cells; MCF 10A DNA re-replication, Hoechst nuclear intensity, 48 h; AID 624296; actives 2.9% (n = 350,000); Potency, µM (top dose mostly 46.1 µM), most hits filed as activators; further: nearly all actives have a fitted effect of over 50% in size
Hits are given with their value; n = inactive; u = inconclusive; x = no result shown; [ ] = dose if it differs, or a comment. Unless noted, the call rests on the fitted dose curve; in most records, active means well fitted curve in the direction sought with a large enough effect; inconclusive means small, poorly fitted or top-dose-only effect, or another doubt; inactive means no such curve, though single readings can be large; an effect the other way counts as inactive or inconclusive.

SMILES	TSG101-PTAP inh	KB-V1 cytotox	PINK1 expr mod	SW480 rereplic	KB-3-1 tox	MCF10A rereplic
CCc1c(-c2cccc(Br)c2)ncn1Cc1cccc(-c2ccccc2)c1	x	n	x	x	u	x
O=C1/C(=C/c2ccccc2O)SC(=S)N1Cc1cccnc1	n	u	n	u	3.3µM	6.5µM
C=CC[n+]1cccc2cc(Br)ccc21	x	n	x	x	n	x
COc1cccc(-c2c(-c3cc(OC)cc(OC)c3)n(C)c3ccc(-c4ccc5[nH]ccc5c4)cc23)c1	n	n	n	n	u	n
CCc1ccc(N(C(=O)c2snc(C(N)=O)c2N)C(C(=O)NCC2CCCO2)c2cccs2)cc1 (stereo unspecified)	n	n	n	u	n	18µM
CCCCOc1ncnc2c1[nH]c1ccc(F)cc12	n	6.51µM	x	n	18.4µM	u
COc1ccc(-c2nnc(SCC(=O)Nc3ccc(Cl)cc3)n2C)cc1	n	n	n	14.6µM	n	3.26µM
COc1cc(OC)c(NC2=CC(=O)C(=O)c3ccccc32)cc1Cl	n	4.11µM	n	u	4.61µM	n
CCCC(CC)Sc1nc2c([nH]1)c(=S)n(C)c(=O)n2C (stereo unspecified)	n	3.7µM	n	u	u	u
O=C(Nc1cccnc1)c1ccc(-c2ccccc2)cc1	n	n	n	u	n	n
Clc1ccc(-c2csc(-c3nc(-c4ccc(Br)s4)cs3)n2)cc1	x	n	n	x	u	x
O=C(Nc1ccc(F)cc1F)c1csc(-c2ccccc2)n1	n	n	n	u	n	u
O=C1CC(=O)N(CCNc2ncc(C(F)(F)F)cc2Cl)C(=O)N1	n	n	n	n	n	u
Cc1cc(S(=O)(=O)N2CCN=C2c2ccccc2)ccc1F	n	u	n	n	n	n
CC(C)Oc1ccc(S(=O)(=O)N2CCOCC2)cc1NC(=O)c1cccc(S(=O)(=O)N2CCCC2)c1	n	18.4µM	n	n	n	n
Cc1ccc(SCc2nn(C)c(Cl)c2C=O)cc1	n	u	n	n	n	n
O=C(CSc1nc(=O)[nH]c2c1CCCC2)Nc1ccc(Cl)c(Cl)c1	x	x	n	x	x	x
O=C(CSc1nc2c([nH]c3ccccc32)c(=O)n1-c1ccccc1)Nc1ccccc1C(F)(F)F	x	x	n	x	x	x
CCOC(=O)N1CCN(C(=O)c2ccc(Cn3c(=S)[nH]c4cc(C(=O)OC)ccc4c3=O)cc2)CC1	n	n	n	n	n	n
CC1Cc2ccccc2N1S(=O)(=O)c1cnc(Cl)c(Cl)c1 (stereo unspecified)	n	n	n	n	n	15µM
CC(=O)N1CCc2c(sc(NC(=O)c3ccc4c(c3)OCCO4)c2C#N)C1	n	u	n	18.4µM	u	14.6µM
CCOC(=O)c1cc(-c2ccccc2)nc2nc(N3CCCCC3)sc12	n	n	n	n	n	9.2µM
O=C(COc1ccccc1)NCC(=O)Nc1cccc2ccccc12	n	18.4µM	n	n	u	n
O=S(=O)(Nc1nc2ccccc2nc1Nc1ccc2c(c1)OCO2)c1ccccc1	n	5.17µM	n	n	n	n
Cc1cc(C)c2c(CC(=O)NCc3ccco3)coc2c1	n	14.6µM	n	n	u	u
SMILES	TSG101-PTAP inh	KB-V1 cytotox	PINK1 expr mod	SW480 rereplic	KB-3-1 tox	MCF10A rereplic
CCN(CC)S(=O)(=O)c1ccc2c(c1)c(=O)c(C(=O)NCc1ccccc1Cl)cn2C	x	n	n	x	n	x
COc1c(Cl)cnn(-c2ccccc2)c1=O	n	u	u	u	n	u
Cc1ccc(-c2nn(-c3ccccc3)cc2NC(=O)c2ccccc2)cc1	n	n	n	n	n	n
CC(C)N(C(=O)Nc1ccc2nsnc2c1)C(C)C	n	u	n	u	u	16µM
O=C(C[C@@H]1C[C@H]2c3cc(NC(=O)c4cccnc4)ccc3O[C@H]2[C@H](CO)O1)NCc1ccc(Oc2ccccc2)cc1	x	n	n	x	18µM	x
Cc1cccc(NC(=O)c2ccc(F)c(S(=O)(=O)NCc3ccc4c(c3)OCO4)c2)c1	x	x	n	x	x	x
Cc1ccc(C)c(COC(=O)c2cccc(S(=O)(=O)N3CCCC3)c2)c1	n	u	n	n	n	n
Nc1c(Cl)c(Cl)nc(C(=O)OCC(=O)NCc2ccccc2)c1Cl	n	n	n	n	n	n
Cc1nnc(SCc2nc(-c3ccc(Cl)cc3)no2)n1-c1ccc(F)cc1	x	n	n	x	u	x
Cc1ccc(-c2cc(C(=O)NCc3ccccn3)c3ccccc3n2)cc1	n	n	n	n[9.22 µM]	n	u
O=C(N/N=C/c1cccs1)c1cccc2cc[nH]c12	n	21µM	n	n	n	n
NC(Cc1ccc(C(F)(F)F)cc1)c1csc(Nc2nccc(C(F)(F)F)n2)n1 (stereo unspecified)	x	23µM	n	x	u	x
Cc1cc(N2CCCC2)c(F)cc1/C=C\[N+](=O)[O-]	n	u	n	29µM	u	u
CN(C)/C=C/C(=O)/C=C/c1cn(-c2ncc(C(F)(F)F)cc2Cl)c2ccccc12	n	u	n	u	u	3.7µM
COc1cc(OC)cc(C(=O)N/N=C\c2ccoc2)c1	n	n	n	5.8µM	n	23µM
O=C(Nc1ccc(Cl)c(S(=O)(=O)N2CCOCC2)c1)c1ccc(OCC2CCCO2)cc1 (stereo unspecified)	n	n	n	n	u	18µM
O=C1N=c2ccccc2=C1c1sc(=S)n(-c2ccc(O)cc2)c1O	n	n	n	n	n	n
CCc1ccc(-n2c(N3CCN(c4cccc(Cl)c4)CC3)nc3ccccc3c2=O)cc1	x	x	n	x	x	x
CCOc1ccc(N(C(C)C(=O)Nc2cc(Cl)ccc2OC)S(C)(=O)=O)cc1 (stereo unspecified)	x	u	n	x	3.7µM	x
CC(NC(=O)c1ccc(Cl)cc1)C(=O)NC1=NCCS1 (stereo unspecified)	n	n	n	n	n	n
CCc1ccc(C(O)(c2ccccc2OC)C(CN2CCOCC2)c2ccccc2)cc1 (stereo unspecified)	n	n	n	n	n	n[9.22 µM]
S=C(NCc1ccco1)Nc1ccc(Cl)cc1Cl	n	18µM	n	n	u	n
Cc1cc(S(=O)(=O)NCc2cccnc2)ccc1-n1cnnn1	n	n	x	u	n	18.4µM
O=C1C(=O)c2c(C(=O)c3ccccc3)coc2-c2ccccc21	n	21µM	n	u	u	21µM
CCCCC(=O)NC(=S)Nc1ccccc1N1CCCCC1	n	n	n	u	n	u
C/C1=C\CCC2C(/C=C(\C)CC1)OC(=O)C2CN1CCCCC1 (stereo unspecified)	n	u	n	21µM	n	u
N#C/C(=C\c1ccc(N2CCOCC2)o1)C(=O)Nc1ccc(O)cc1	u	n	u	u	n	u
CC(C)c1ccc(NC(=S)NCCc2c[nH]c3ccccc23)cc1	n	u	n	n	u	15µM
